ChEMBL document CHEMBL5598561, “ASAP - In vitro binding kinetics” (2024)

Target: Nonstructural protein 3 (Zika virus) (UniProt A0A024AXB9)
Conditions: PRVABC59, Concentration 10.0 uM

Nonstructural protein 3 (Zika virus), sequence (A0A024AXB9 as listed by the source): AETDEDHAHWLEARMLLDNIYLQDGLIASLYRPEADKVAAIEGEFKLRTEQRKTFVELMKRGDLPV

CC(C)c1nc2c(C(=O)Nc3ccc4c(c3)CNC4)cc(Br)cc2[nH]1 showed a pKD (Immobilization level 10000.0 pg/mm2, Rmax 28.0 pg/mm2, ka 451108.713 M-1s-1, kd 0.396 1/s) of 6.06, a pKD (Immobilization level 12000.0 pg/mm2, Rmax 37.0 pg/mm2, ka 197303.267 M-1s-1, kd 0.307 1/s) of 5.81 and a pKD (Immobilization level 13000.0 pg/mm2, Rmax 31.0 pg/mm2, ka 315714.539 M-1s-1, kd 0.366 1/s) of 5.94.
In the case of O=C(Nc1cnc2c(c1)CNCC2)c1cc(Cl)cc2[nH]ncc12, the pKD (Immobilization level 10000.0 pg/mm2, Rmax 20.0 pg/mm2, ka 1026935.718 M-1s-1, kd 0.802 1/s) is reported as 6.11, the pKD (Immobilization level 12000.0 pg/mm2, Rmax 35.0 pg/mm2, ka 607851.885 M-1s-1, kd 0.465 1/s) is reported as 6.12 and the pKD (Immobilization level 13000.0 pg/mm2, Rmax 25.0 pg/mm2, ka 909514.232 M-1s-1, kd 0.608 1/s) is reported as 6.17.
Work on O=C(NCC1CCOCC1)[C@H](Nc1ccc2c(c1)CNC2)c1cc(Cl)cc2[nH]ncc12 yielded a pKD (Immobilization level 10000.0 pg/mm2, Rmax 24.0 pg/mm2, ka 732529.674 M-1s-1, kd 0.501 1/s) of 6.17, a pKD (Immobilization level 12000.0 pg/mm2, Rmax 44.0 pg/mm2, ka 461664.392 M-1s-1, kd 0.336 1/s) of 6.14 and a pKD (Immobilization level 13000.0 pg/mm2, Rmax 32.0 pg/mm2, ka 718906.653 M-1s-1, kd 0.399 1/s) of 6.25.
For C[C@H]1Oc2c(cccc2C(=O)Nc2ccc3c(c2)CNC3)NC1=O, the pKD (Immobilization level 10000.0 pg/mm2, Rmax 20.0 pg/mm2, ka 247912.445 M-1s-1, kd 2.654 1/s) was 4.97, the pKD (Immobilization level 12000.0 pg/mm2, Rmax 35.0 pg/mm2, ka 236689.654 M-1s-1, kd 1.809 1/s) was 5.12 and the pKD (Immobilization level 13000.0 pg/mm2, Rmax 26.0 pg/mm2, ka 250555.254 M-1s-1, kd 1.96 1/s) was 5.11.
Compound O=C(Nc1ccc2c(c1)CNC2)c1cc(Cl)cc(C2CC2)c1 has a pKD (Immobilization level 10000.0 pg/mm2, Rmax 36.0 pg/mm2, ka 451548.811 M-1s-1, kd 1.111 1/s) of 5.61, a pKD (Immobilization level 12000.0 pg/mm2, Rmax 40.0 pg/mm2, ka 259383.571 M-1s-1, kd 0.558 1/s) of 5.67 and a pKD (Immobilization level 13000.0 pg/mm2, Rmax 32.0 pg/mm2, ka 444846.323 M-1s-1, kd 0.765 1/s) of 5.76.
In the case of O=C1CCN(c2cc(Cl)cc(C(=O)Nc3ccc4c(c3)CNC4)c2)C(=O)N1, the pKD (Immobilization level 10000.0 pg/mm2, Rmax 25.0 pg/mm2, ka 256015.917 M-1s-1, kd 2.294 1/s) is reported as 5.05, the pKD (Immobilization level 12000.0 pg/mm2, Rmax 56.0 pg/mm2, ka 218751.029 M-1s-1, kd 1.634 1/s) is reported as 5.13 and the pKD (Immobilization level 13000.0 pg/mm2, Rmax 29.0 pg/mm2, ka 336624.127 M-1s-1, kd 1.776 1/s) is reported as 5.28.
With CCCN1C(=O)[C@](C#N)(Nc2ccc3c(c2)CNC3)c2ccccc21 the pKD (Immobilization level 3900.0 pg/mm2, Rmax 21.0 pg/mm2, ka 159960.868 M-1s-1, kd 3.775 1/s) was 4.63, the pKD (Immobilization level 5500.0 pg/mm2, Rmax 21.0 pg/mm2, ka 193790.134 M-1s-1, kd 2.393 1/s) was 4.91 and the pKD (Immobilization level 12000.0 pg/mm2, Rmax 14.0 pg/mm2, ka 179346.718 M-1s-1, kd 2.44 1/s) was 4.87.
With N#Cc1cc(Cl)cc(C(=O)Nc2ccc3c(c2)CNC3)c1 the pKD (Immobilization level 10000.0 pg/mm2, Rmax 13.0 pg/mm2, ka 937740.865 M-1s-1, kd 1.0 1/s) was 5.97, the pKD (Immobilization level 12000.0 pg/mm2, Rmax 30.0 pg/mm2, ka 568340.521 M-1s-1, kd 0.543 1/s) was 6.02 and the pKD (Immobilization level 13000.0 pg/mm2, Rmax 21.0 pg/mm2, ka 849954.362 M-1s-1, kd 0.772 1/s) was 6.04.
For O=C(Nc1ccc2c(c1)CNC2)c1cc(Br)cc2[nH]c([C@H]3CCOC3)nc12, the pKD (Immobilization level 10000.0 pg/mm2, Rmax 19.0 pg/mm2, ka 727525.444 M-1s-1, kd 0.791 1/s) was 5.96, the pKD (Immobilization level 12000.0 pg/mm2, Rmax 41.0 pg/mm2, ka 451126.44 M-1s-1, kd 0.431 1/s) was 6.02 and the pKD (Immobilization level 13000.0 pg/mm2, Rmax 27.0 pg/mm2, ka 652953.753 M-1s-1, kd 0.609 1/s) was 6.03.
With Clc1cc(CNc2ccc3c(c2)CNC3)c2cn[nH]c2c1 the pKD (Immobilization level 10000.0 pg/mm2, Rmax 2.0 pg/mm2, ka 219034.03 M-1s-1, kd 0.842 1/s) was 5.42, the pKD (Immobilization level 12000.0 pg/mm2, Rmax 10.0 pg/mm2, ka 126196.485 M-1s-1, kd 1.272 1/s) was 5 and the pKD (Immobilization level 13000.0 pg/mm2, ka 206129.831 M-1s-1, kd 1.048 1/s) was 5.29.
O=C(Nc1ccc2c(c1)OCCNC2)c1cc(Cl)cc2[nH]ncc12 showed a pKD (Immobilization level 10000.0 pg/mm2, Rmax 33.0 pg/mm2, ka 475344.334 M-1s-1, kd 1.334 1/s) of 5.55, a pKD (Immobilization level 12000.0 pg/mm2, Rmax 41.0 pg/mm2, ka 216924.489 M-1s-1, kd 0.865 1/s) of 5.4 and a pKD (Immobilization level 13000.0 pg/mm2, Rmax 42.0 pg/mm2, ka 331181.332 M-1s-1, kd 1.11 1/s) of 5.47.
Cc1ccc(S(=O)(=O)CNC(=O)[C@H](Nc2ccc3c(c2)CNC3)c2cc(Cl)cc3[nH]ncc23)cc1 showed a pKD (Immobilization level 10000.0 pg/mm2, Rmax 21.0 pg/mm2, ka 226355.861 M-1s-1, kd 0.557 1/s) of 5.61, a pKD (Immobilization level 12000.0 pg/mm2, Rmax 37.0 pg/mm2, ka 111566.09 M-1s-1, kd 0.368 1/s) of 5.48 and a pKD (Immobilization level 13000.0 pg/mm2, Rmax 27.0 pg/mm2, ka 177747.1 M-1s-1, kd 0.47 1/s) of 5.58.
For N#CCCNC(=O)[C@H](Nc1ccc2c(c1)CNC2)c1cc(Cl)cc(C2CC2)c1, the pKD (Immobilization level 10000.0 pg/mm2, Rmax 28.0 pg/mm2, ka 442303.592 M-1s-1, kd 0.092 1/s) was 6.68, the pKD (Immobilization level 12000.0 pg/mm2, Rmax 54.0 pg/mm2, ka 245042.447 M-1s-1, kd 0.064 1/s) was 6.58 and the pKD (Immobilization level 13000.0 pg/mm2, Rmax 39.0 pg/mm2, ka 364691.558 M-1s-1, kd 0.079 1/s) was 6.67.
For N#Cc1ccc(Cl)c(C(=O)Nc2ccc3c(c2)CNC3)c1, the pKD (Immobilization level 10000.0 pg/mm2, Rmax 28.0 pg/mm2, ka 455778.547 M-1s-1, kd 4.384 1/s) was 5.02, the pKD (Immobilization level 12000.0 pg/mm2, Rmax 32.0 pg/mm2, ka 264828.882 M-1s-1, kd 2.458 1/s) was 5.03 and the pKD (Immobilization level 13000.0 pg/mm2, Rmax 23.0 pg/mm2, ka 313770.073 M-1s-1, kd 2.521 1/s) was 5.09.
CC(C)c1cc(Br)cc(C(=O)Nc2ccc3c(c2)CNC3)c1 showed a pKD (Immobilization level 10000.0 pg/mm2, Rmax 17.0 pg/mm2, ka 881880.966 M-1s-1, kd 1.212 1/s) of 5.86, a pKD (Immobilization level 12000.0 pg/mm2, Rmax 74.0 pg/mm2, ka 247931.968 M-1s-1, kd 0.872 1/s) of 5.45 and a pKD (Immobilization level 13000.0 pg/mm2, Rmax 30.0 pg/mm2, ka 643252.953 M-1s-1, kd 1.046 1/s) of 5.79.
With CN1Cc2ccc(NC(=O)c3cc(Cl)cc4[nH]ncc34)cc2C1 the pKD (Immobilization level 10000.0 pg/mm2, Rmax 20.0 pg/mm2, ka 391825.056 M-1s-1, kd 0.668 1/s) was 5.77, the pKD (Immobilization level 12000.0 pg/mm2, Rmax 38.0 pg/mm2, ka 177362.143 M-1s-1, kd 0.381 1/s) was 5.67 and the pKD (Immobilization level 13000.0 pg/mm2, Rmax 24.0 pg/mm2, ka 298987.187 M-1s-1, kd 0.52 1/s) was 5.76.
With O=C(Nc1ccc(C2CCNCC2)cc1)c1cc(Cl)cc2[nH]ncc12 the pKD (Immobilization level 10000.0 pg/mm2, Rmax 4.0 pg/mm2, ka 163257.858 M-1s-1, kd 0.446 1/s) was 5.56, the pKD (Immobilization level 12000.0 pg/mm2, ka 318291.503 M-1s-1, kd 0.429 1/s) was 5.87 and the pKD (Immobilization level 13000.0 pg/mm2, ka 203161.324 M-1s-1, kd 0.494 1/s) was 5.61.
For O=C(Nc1ccc2c(c1)CNC2)c1ccc(F)c2[nH]ncc12, the pKD (Immobilization level 10000.0 pg/mm2, Rmax 1.0 pg/mm2, ka 202467.762 M-1s-1, kd 1.761 1/s) was 5.06, the pKD (Immobilization level 12000.0 pg/mm2, Rmax 8.0 pg/mm2, ka 155094.955 M-1s-1, kd 1.71 1/s) was 4.96 and the pKD (Immobilization level 13000.0 pg/mm2, ka 200831.038 M-1s-1, kd 1.747 1/s) was 5.06.
Work on CC(C)(C)c1cc(Br)cc(C(=O)Nc2ccc3c(c2)CNC3)c1 yielded a pKD (Immobilization level 10000.0 pg/mm2, Rmax 22.0 pg/mm2, ka 615092.383 M-1s-1, kd 1.528 1/s) of 5.61, a pKD (Immobilization level 12000.0 pg/mm2, Rmax 78.0 pg/mm2, ka 256799.727 M-1s-1, kd 0.952 1/s) of 5.43 and a pKD (Immobilization level 13000.0 pg/mm2, Rmax 43.0 pg/mm2, ka 306862.061 M-1s-1, kd 1.159 1/s) of 5.42.
